These sequences were tested on RARa:RXR (NR concentration 270 nM, RXRa partner concentration 90 nM) (assay: PBM binding z-score (relative to random genomic background probes); higher = stronger binding; sequences stand for … in GC…GCGATTGACAGCGTAGAATGAAGG).
Summary of the method: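 The probes on custom Agilent 4×180K protein-binding microarrays were double-stranded, with 34-nt variable regions bearing direct-repeat seeds, single-nucleotide variants, half-site ablations and random human genomic background sequences. Incubation lasted 1 h with ligand-free nuclear receptor dimers in PBS pH 7.4, 2% milk, 0.02% Triton X-100, 1 mM DTT, 0.2 mg/mL BSA and 0.4 mg/ml salmon testes DNA. Antibodies against each partner (one per run) detected bound dimers, and fluorescence scans were regression-normalized. Binding z-scores take the random background probes as reference.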
In the case of ACTCGGAGTACAAAGGTCAGAGCTACGCCAGTGA, the PBM binding z-score is reported as 4.96. With GCTCGCAGGACAAGGTCAGAGCTTTGTCCGTAGA the PBM binding z-score was 1.6. For ATCGAAAGGTCGAAGGTGAGTATCCCCACCCGAA, the PBM binding z-score was 3.89. GTACCAAGGTGAATAGGTCGTTGAGGAGTAGGCG gave a PBM binding z-score of 1.74. In the case of CCTACTGGGCCAAAAAGGTCATTGGTGCCGATAA, the PBM binding z-score is reported as 5.26. With ACTATTAGTTGAGACGAGGGGAACCGATAGGTTG the PBM binding z-score was -0.00202. Work on TCAGACAGGTGAAGGTAACTTAGGTACGCAGTCG yielded a PBM binding z-score of 1.27. In the case of GCCAGCAGGCCATTTGGGTCACTCAATGACGGGC, the PBM binding z-score is reported as 0.783. GCTATTAGTTGAAAGGGCAACTGAATGATTCTCG was tested, and the PBM binding z-score was 1.68. Sequence TAGCCTAGGTCAAATCGGGCCAGTATACGCTATA has a PBM binding z-score of 2.74. CAAACTAGGTCATCGGAAGGTCAAAGTCCGCATG gave a PBM binding z-score of 6.84. GGAACTAGGGCATTCGAGTTGATAGCATGGCGAT gave a PBM binding z-score of 0.587. With TCTTGAAGATCAACAGGAGGTTAAGAAAGATCGA the PBM binding z-score was 1.25. Work on ACAGACAGGTGAGTGAAGGTATCTCAGCTGGACG yielded a PBM binding z-score of -0.438. With CAAACTAGGTCAAGCTCAAAGTCGGTTTGTGCCA the PBM binding z-score was 2.52. For AATACAGGGTCATCGTAGCCCAGAGTACGCACAG, the PBM binding z-score was 4.59. With CCTGCTAGGTCATGGTAAGCTAATCTACAGTATG the PBM binding z-score was 2.32. With GCTAGCAGGCCATTTGGGTCACTCAGTGACGGGC the PBM binding z-score was 0.684. For TCAGACAGGTGAAGATAACTCAGGTACGCAGTCG, the PBM binding z-score was 0.891. In the case of CCAGACAGGTGAGAAGGTAACTTAGCCTCGATTA, the PBM binding z-score is reported as 0.0746. TAGCCTAGGTCATGCGGTCCAGTATAGTGTCGGC gave a PBM binding z-score of 2.22. For ACTAGTTGGTCAGCGGAGGTCACACACAATTCGG, the PBM binding z-score was 4.46.
